About 2,000 (0.91%) of roughly 220,000 compounds were called active. Roughly 2% stayed inconclusive and do not appear here. The list is a sample of the results. Potency and affinity values are given separately. Unmarked numbers belong to inactive results. Cut-off read from the data, not from the text of the source: inconclusive = inhibition above about 80% without an active follow-up result; inactive = below that; test concentration not stated here.
Assay: M. tuberculosis H37Rv growth inhibitors, H37Rv strain (AID 1626);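 note: bacteria incubated seven days before Alamar blue readout; 0% = bacteria only wells and 100% = bacteria with antibiotic wells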
Settings: stronger effect = higher value, concentration not given here

Question: Which inhibition does the source give for `CC(C)CNS(=O)(=O)c1ccc(CCC(=O)Nc2cc(Cl)ccc2Oc2ccccc2)cc1` here?
Answer: 9.05%

Question: With `CC(=O)Nc1cccc(Cn2cccn2)c1` as the molecule, how does the inhibition read?
Answer: -6.83%

Question: Which inhibition does the source give for `Cc1ccc(C)c(S(=O)(=O)NC(Cc2c[nH]c3ccccc23)C(=O)O)c1` (stereo not given) here?
Answer: -3.14%

Question: For `Cc1ccc(N(C(=O)c2ccncc2)C2C=CS(=O)(=O)C2)cc1` (stereo not given), which inhibition is on record?
Answer: -9.29%

Question: With `CCCCCCc1cc2cc(C(=O)NCc3ccccc3)c(=N)oc2cc1O` as the molecule, how does the inhibition read?
Answer: -13.1%

Question: For `CCCCCCc1cc2cc(C(N)=O)c(=N)oc2cc1O`, which inhibition is on record?
Answer: -2.17%

Question: For `O=C1N=C(N2CCN(c3cccc4ccccc34)CC2)S/C1=C/c1cccs1`, which inhibition is on record?
Answer: 85.6%

Question: Which inhibition does the source give for `O=C1N=C(N2CCN(c3ccccc3)CC2)S/C1=C/c1cccs1` here?
Answer: 50.8%

Question: With `CCOc1ccc(NC(=O)NCCN2C(C)CCCC2C)cc1` (stereo not given) as the molecule, how does the inhibition read?
Answer: -2.64%

Question: For `N#Cc1c(NC(=O)CSCC(=O)O)sc2c1CCCC2`, which inhibition is on record?
Answer: -15.3%

Question: Which inhibition does the source give for `Cc1c(C(=O)Nc2ccncc2)oc2ccccc12` here?
Answer: -1.93%

Question: For `COc1ccc2oc(C(=O)Nc3nc4ccccc4[nH]3)c(C)c2c1`, which inhibition is on record?
Answer: 51.1%

Question: For `O=C(Nc1nc2ccccc2[nH]1)c1ccccc1`, which inhibition is on record?
Answer: 19.3%

Question: Which inhibition does the source give for `C/C(=N\Nc1nc2ccccc2[nH]1)c1cc2ccccc2o1` here?
Answer: 56.4%

Question: With `O=C(/C=C\c1ccc2c(c1)OCO2)Nc1nnc(SCC(=O)OCc2ccccc2)s1` as the molecule, how does the inhibition read?
Answer: 20.4%

Question: With `CCOc1ccc(OCC)c(S(=O)(=O)NC2CC(C)(C)NC(C)(C)C2)c1` as the molecule, how does the inhibition read?
Answer: -3.13%

Question: With `COc1cccc(CNC(=O)Cn2nc(-c3ccc(Cl)cc3)ccc2=O)c1` as the molecule, how does the inhibition read?
Answer: 4.51%

Question: Which inhibition does the source give for `CCOC(=O)C(C)Sc1nc(=O)n2cc(C)ccc2n1` (stereo not given) here?
Answer: 3.92%

Question: With `Cc1ccc([N+](=O)[O-])cc1NCC(=O)NN` as the molecule, how does the inhibition read?
Answer: -8.54%

Question: With `c1ccc2c(SCc3cn4ccccc4n3)nncc2c1` as the molecule, how does the inhibition read?
Answer: -2.83%

Question: Which inhibition does the source give for `N=C(N)SCc1nc2ccccn2c1Br` here?
Answer: -11.2%

Question: With `CC(C)c1ccc2c(c1)C(c1cccs1)=NNC(c1ccncc1)=N2` as the molecule, how does the inhibition read?
Answer: 0.38%

Question: Which inhibition does the source give for `COc1ccc(-c2nnc3ccc(SC(C(C)=O)C(C)=O)nn23)cc1OC` here?
Answer: 2.29%

Question: With `COc1ccc(NC(C)=O)cc1C#N` as the molecule, how does the inhibition read?
Answer: 0.78%

Question: With `O=C1OC2(CCCCC2)OC(=O)C1=CNc1ccc2c(c1)OCO2` as the molecule, how does the inhibition read?
Answer: 55.9%

Question: Which inhibition does the source give for `NS(=O)(=O)c1ccc(NC=C2C(=O)OC3(CCCCC3)OC2=O)cc1` here?
Answer: 4.66%

Question: With `COCCCNC(=O)Cn1cc(C(C)=O)c2ccccc21` as the molecule, how does the inhibition read?
Answer: -10.3%

Question: For `CC1CCCC(NC(=O)COC(=O)[C@@H](NC(=O)c2ccco2)C(C)C)C1C` (stereo not given in full), which inhibition is on record?
Answer: -2.77%

Question: For `CC(C)(C)c1ccc(C(=O)Nc2ccc(F)cc2)s1`, which inhibition is on record?
Answer: 12.9%

Question: Which inhibition does the source give for `CCc1cc2cc(C(=O)N3CCN(c4ccccc4)CC3)sc2s1` here?
Answer: 2.92%

Question: With `CCc1cc2cc(C(=O)Nc3ccccc3F)sc2s1` as the molecule, how does the inhibition read?
Answer: 0.32%

Question: For `Cc1ccc(NC(=O)c2cccs2)cc1`, which inhibition is on record?
Answer: -1.3%

Question: Which inhibition does the source give for `Cc1cc(C(F)(F)F)nc(SCc2ccc(C(=O)O)o2)n1` here?
Answer: -10.7%

Question: With `COc1ccc(Cn2c(=S)[nH]c3ccsc3c2=O)cc1` as the molecule, how does the inhibition read?
Answer: -1.7%

Question: With `O=c1[nH]cc(COCC(F)(F)C(F)(F)C(F)(F)F)c(=O)[nH]1` as the molecule, how does the inhibition read?
Answer: 5.87%

Question: With `Cc1ccc(S(=O)(=O)N2CCC(C(=O)NNC(=O)c3ccccc3)CC2)cc1` as the molecule, how does the inhibition read?
Answer: 0.71%

Question: With `C/C(=N\NC(=O)c1cc(-c2ccncc2)nc2ccccc12)c1ccc(OC(F)F)cc1` as the molecule, how does the inhibition read?
Answer: 0.28%

Question: For `C#CCNC(=O)C1=C[C@H](c2ccc3c(c2)OCO3)C[C@H](OCCCCO)O1`, which inhibition is on record?
Answer: -6.12%

Question: Which inhibition does the source give for `CCCCNC(=O)COC(=O)c1c2c(nc3ccccc13)/C(=C/c1cccs1)CC2` here?
Answer: 36.5%

Question: With `CC(C)CNC(=O)COC(=O)c1c2c(nc3ccccc13)/C(=C/c1cccs1)CC2` as the molecule, how does the inhibition read?
Answer: 32.2%

Question: Which inhibition does the source give for `CCc1cccc(C)c1NC(=O)COC(=O)c1c2c(nc3ccccc13)/C(=C\c1cccs1)CCC2` here?
Answer: 1.95%

Question: Which inhibition does the source give for `COc1ccc(NC(=O)COC(=O)c2c3c(nc4ccccc24)CCCC3)cc1` here?
Answer: -13.1%

Question: Which inhibition does the source give for `COc1ccc(-c2[nH]ncc2CN2CCC(N3CCSCC3)CC2)cc1F` here?
Answer: -4.08%

Question: Which inhibition does the source give for `CCOC(=O)C(/C=C(\C#N)C(=O)OCC)=C(/N)N1CCN(c2ccccc2)CC1` here?
Answer: -0.44%

Question: With `CCOC(=O)C(/C=C(\C#N)C(=O)OCC)=C(/N)N1CCN(c2ccc(OC)cc2)CC1` as the molecule, how does the inhibition read?
Answer: 6.53%

Question: Which inhibition does the source give for `COc1ccc(C(=O)Nc2ccc(Cl)cn2)cc1Cl` here?
Answer: 12.4%

Question: With `COC(=O)c1cc(NC(=O)CSc2nc(C)cc(=O)[nH]2)cc(C(=O)OC)c1` as the molecule, how does the inhibition read?
Answer: -18.1%

Question: Which inhibition does the source give for `Cc1ccc(N/C(N)=N/c2nc(C)cc(C)n2)cc1` here?
Answer: -3.3%

Question: For `CC(=O)Nc1ccc(N/C(N)=N/c2nc(C)cc(C)n2)cc1`, which inhibition is on record?
Answer: 4.6%

Question: Which inhibition does the source give for `Cn1ccnc1Sc1ccc(/C=N/NC(=O)c2ccccc2[N+](=O)[O-])cc1[N+](=O)[O-]` here?
Answer: -13.1%

Question: For `NC(=O)CSc1nnc(COc2ccccc2)n1CCc1ccccc1`, which inhibition is on record?
Answer: -4.55%

Question: For `Cc1ccc(CNC(=O)C23CN(Cc4ccccc4)CC2C(c2ccc([N+](=O)[O-])cc2)=NO3)cc1` (stereo not given), which inhibition is on record?
Answer: 7.16%

Question: With `Cc1c(Cc2ccccc2)c(NCCN(C)C)n2c(nc3ccccc32)c1C#N` as the molecule, how does the inhibition read?
Answer: -1.57%

Question: With `Cc1cc(NCCCO)n2c(nc3ccccc32)c1C#N` as the molecule, how does the inhibition read?
Answer: 1.01%

Question: For `CCc1c(C)c(C#N)c2nc3ccccc3n2c1N(C)C`, which inhibition is on record?
Answer: -1.31%

Question: For `CCCCCc1c(C)c(C#N)c2nc3ccccc3n2c1-n1ccnc1C`, which inhibition is on record?
Answer: -1.65%

Question: Which inhibition does the source give for `COC(=O)c1cc(C(=O)OC)cc(N2C(=O)CN=C2Nc2nc(C)cc(C)n2)c1` here?
Answer: -5.98%

Question: For `Cc1cc(C)c(NC(=O)c2c[nH]c(=S)n2-c2ccc(F)cc2)c(C)c1`, which inhibition is on record?
Answer: -1.12%

Question: Which inhibition does the source give for `COc1ccc(-c2nc(C#N)c(NCCN(C)C)o2)cc1` here?
Answer: -2.85%

Question: For `COc1cccc(NC(=O)N2CCN(c3nc(-c4cccc(OC)c4)cs3)CC2)c1`, which inhibition is on record?
Answer: 79.8%

Question: For `COc1cccc(-c2csc(N3CCN(C(=O)Nc4ccc(F)cc4)CC3)n2)c1`, which inhibition is on record?
Answer: 20.3%

Question: Which inhibition does the source give for `COc1cccc(-c2csc(N3CCN(C(=O)Nc4ccc(Cl)cc4)CC3)n2)c1` here?
Answer: 80%

Question: Which inhibition does the source give for `COc1cccc(-c2csc(N3CCN(C(=O)Nc4ccccc4OC)CC3)n2)c1` here?
Answer: 0.17%

Question: Which inhibition does the source give for `CCOP(=O)(OCC)C1(O)C(=O)Nc2ccc(Br)cc21` (stereo not given) here?
Answer: 0.14%

Question: Which inhibition does the source give for `CCC1(C)Cc2c(sc3nnn(CC(=O)Nc4ccccc4)c(=O)c23)CO1` (stereo not given) here?
Answer: -3.81%

Question: With `CCOc1ccc(NC(=O)C(CC(=O)O)Cc2ccccc2)cc1` (stereo not given) as the molecule, how does the inhibition read?
Answer: -4.45%

Question: For `COc1ccccc1-c1nc(-c2cccc(C)c2)no1`, which inhibition is on record?
Answer: 9.74%

Question: With `O=c1oc2ccccc2cc1-c1ccc(O)cc1` as the molecule, how does the inhibition read?
Answer: 30.4%

Question: Which inhibition does the source give for `Cc1ccc(-c2csc(Cc3nc(-c4cc5ccccc5oc4=O)cs3)n2)cc1` here?
Answer: -1.52%

Question: Which inhibition does the source give for `O=c1oc2ccccc2cc1-c1nc(-c2ccccc2)no1` here?
Answer: 23.2%

Question: For `O=c1oc2ccccc2cc1-c1ccccc1`, which inhibition is on record?
Answer: -5.07%

Question: With `Cc1cccc(-c2noc(-c3ccoc3C)n2)c1` as the molecule, how does the inhibition read?
Answer: 8.21%

Question: Which inhibition does the source give for `COC(=O)c1sc(SC)c(S(=O)(=O)C(C)C)c1N/N=C(\C#N)C(=O)c1ccccc1` here?
Answer: -10.6%

Question: With `COc1ccc(Cn2cc3c(-c4ccc(F)cc4)nnc-3c3cc(OC)c(OC)cc32)cc1` as the molecule, how does the inhibition read?
Answer: 64.8%

Question: For `CCOCC(=O)Nc1cc(Cl)ccc1C`, which inhibition is on record?
Answer: -11.6%

Question: For `On1c(-c2ccccc2Cl)nc2ccccc21`, which inhibition is on record?
Answer: 12.4%

Question: For `COc1ccc(CNC(=O)CC2C(=O)NCCN2CC(C)(C)C)c(OC)c1` (stereo not given), which inhibition is on record?
Answer: -2.94%

Question: For `Cc1ccccc1OC(C)C(=O)NCc1cccnc1` (stereo not given), which inhibition is on record?
Answer: 1.38%

Question: With `CCOC(=O)C1=C(CSCC(=O)OC)NC(=O)NC1c1cc(C)ccc1C` (stereo not given) as the molecule, how does the inhibition read?
Answer: 0.6%

Question: Which inhibition does the source give for `Cc1cc(C)nc(NC(=O)/C=C/c2ccccc2Cl)c1` here?
Answer: 9.12%

Question: With `Cc1cc(C)nc(NC(=O)/C=C/c2ccccc2Cl)n1` as the molecule, how does the inhibition read?
Answer: -5.04%

Question: Which inhibition does the source give for `O=C(Cn1nc(-c2ccccc2)nc1-c1ccccc1)N1CCOCC1` here?
Answer: -4.2%

Question: Which inhibition does the source give for `COC(=O)[C@@]1(Cc2ccc(F)cc2)[C@H]2c3cc(C(=O)N(C)C)n(Cc4ccccn4)c3C[C@H]2CN1C(=O)c1ccccc1` here?
Answer: 8.03%

Question: With `OC(COc1ccc2ccccc2c1)Cn1ccnc1` (stereo not given) as the molecule, how does the inhibition read?
Answer: 51.7%

Question: For `O=C(CSCC(=O)N1CCN(c2ccccc2)CC1)Nc1nc(-c2ccc(Cl)s2)cs1`, which inhibition is on record?
Answer: 8.45%

Question: With `CCOC(=O)N1CCN(C(=O)CSCC(=O)Nc2nc(-c3ccc(Cl)s3)cs2)CC1` as the molecule, how does the inhibition read?
Answer: 16.6%

Question: Which inhibition does the source give for `CCOc1ccc(OCC(O)CNC2CCN(Cc3ccccc3)CC2)cc1` (stereo not given) here?
Answer: 1.56%

Question: For `OC(CNC1CCCC1)COc1ccc(-c2ccccc2)cc1` (stereo not given), which inhibition is on record?
Answer: 10.9%

Question: For `O=C(OCc1ccc(C(=O)c2ccccc2)cc1)c1cccc(-c2nnc(-c3ccccc3)o2)c1`, which inhibition is on record?
Answer: 20.2%

Question: Which inhibition does the source give for `O=c1oc(-c2ccccc2NS(=O)(=O)c2ccc3ccccc3c2)nc2ccccc12` here?
Answer: 7.84%

Question: Which inhibition does the source give for `O=C(c1cc(-c2ccncc2)nc2ccc(Cl)cc12)N1CCN(Cc2ccc3c(c2)OCO3)CC1` here?
Answer: 0.94%

Question: For `CCOc1ccc(NC(=O)Cn2nnc3c(cnn3-c3ccc(F)cc3)c2=O)cc1`, which inhibition is on record?
Answer: 3.8%

Question: For `C/C(Cc1ccccc1)=N/NC(=O)CNC(=O)C(c1ccccc1)c1ccccc1`, which inhibition is on record?
Answer: -1.53%

Question: Which inhibition does the source give for `CCc1ccc(C2c3[nH]c4ccccc4c3CCN2C(=O)c2cc[n+]([O-])cc2)cc1` (stereo not given) here?
Answer: 7.89%

Question: For `CCc1ccc(C2c3[nH]c4ccccc4c3CCN2C(=O)c2ccc(=O)n(C)n2)cc1` (stereo not given), which inhibition is on record?
Answer: 37.1%

— PubChem BioAssay AID1626 (SRMLSC, 2009)
